Measured values reported in PubChem BioAssay AID568 (Sanford-Burnham Center for Chemical Genomics, 2006).
Out of some 83,000 compounds screened, fewer than 10 were called active. The rule behind the calls is not given here. Only a sample is shown. Potency and affinity values are given separately.

These molecules were tested against Heat shock cognate 71 kDa protein (Homo sapiens) (UniProt P11142) (assay: Hsc70 inhibitors, probe displacement, primary screen, biochemical, fluorescence polarization (AID 568)). Conditions: mP, at 20 µM, hits give high values.
Sequence of Heat shock cognate 71 kDa protein (Homo sapiens) (P11142 whole entry, looked up): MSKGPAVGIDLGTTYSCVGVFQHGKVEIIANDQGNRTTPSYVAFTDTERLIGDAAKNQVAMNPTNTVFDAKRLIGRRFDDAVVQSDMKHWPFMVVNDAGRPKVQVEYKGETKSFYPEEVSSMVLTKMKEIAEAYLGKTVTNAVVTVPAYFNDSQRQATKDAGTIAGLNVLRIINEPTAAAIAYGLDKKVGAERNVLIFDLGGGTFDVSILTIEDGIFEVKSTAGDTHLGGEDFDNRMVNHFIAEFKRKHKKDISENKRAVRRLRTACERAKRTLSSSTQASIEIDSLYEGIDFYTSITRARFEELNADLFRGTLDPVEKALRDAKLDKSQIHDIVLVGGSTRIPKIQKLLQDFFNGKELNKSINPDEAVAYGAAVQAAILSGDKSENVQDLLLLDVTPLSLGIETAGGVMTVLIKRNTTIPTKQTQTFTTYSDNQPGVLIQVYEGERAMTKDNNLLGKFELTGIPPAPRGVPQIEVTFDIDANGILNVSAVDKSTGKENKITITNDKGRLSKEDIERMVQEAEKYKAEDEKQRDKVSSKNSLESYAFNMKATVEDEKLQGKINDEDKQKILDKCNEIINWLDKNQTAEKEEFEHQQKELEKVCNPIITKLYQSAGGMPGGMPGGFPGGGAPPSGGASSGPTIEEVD
Sequence of Heat shock cognate 71 kDa protein (Homo sapiens) (P11142 whole entry, looked up): as above

displacement, inactive:
COc1ccc(S(=O)(=O)NCC2CCC(C(=O)N3CCC4(CC3)OCCO4)CC2)cc1 (configuration not stated) -1.2%
CC1CCN(c2nc(-c3ccccc3)c(C#N)c(=O)[nH]2)CC1 -1.1%
C=CCn1c(O)c(C(CC)=Nc2ccccc2NC(=O)CC)c(=O)[nH]c1=O 0%
NC(=O)CSc1nnc(CCc2nc3ccccc3[nH]2)n1-c1ccccc1 -0.4%
COC(=O)c1ccc(Nc2nc(C)cc(=O)[nH]2)cc1 -5.8%
Cc1occc1C(=O)Nc1cc(C(C)(C)C)on1 -3.1%
CCn1c(=O)n(CC)c2cc(S(=O)(=O)Nc3ccccc3C)c(C)cc21 0.5%
CCOC(=O)N1CCN(C(=O)c2ccc(N3C(=O)c4ccccc4C3=O)cc2)CC1 -0.7%
O=C1OCC(Cn2c3ccccc3c3ccccc32)O1 (configuration not stated) 4.8%
O=C(CN1C(=O)c2cccc3cccc1c23)N1CCN(Cc2ccc3c(c2)OCO3)CC1 -5.5%
CC(C)C(=O)Nc1cc(=O)[nH]c2ncnn12 -7.6%
CCN1C(=O)Cc2cc(S(=O)(=O)N3CCOCC3)ccc21 7%
N#Cc1cn(CC(=O)N2CCCC2)c2ccccc12 -2.4%
Clc1ccc(OCCn2cnc3ccccc32)c(Cl)c1 -4%
CCC(CC)C(=O)NCc1ccccc1Cl 0.3%
Cc1ccc(S(=O)(=O)/N=C2/C=C(C3C(=O)CC(C)(C)CC3=O)C(=O)c3ccccc32)cc1 4%
Cc1ccc(C(=O)COc2nc(C)cc(C)c2C#N)cc1 3.2%
Cc1cc(=O)n2nc(N3CCCC(C(=O)NCCCN4CCc5ccccc5C4)C3)sc2n1 (configuration not stated) 3%
CC(C)OC(=O)C1CC=CCC1C(=O)Nc1ccc(Cl)cc1 (configuration not stated) 0.4%
CCc1nnc(NC(=O)CSc2nnnn2C)s1 -1.1%
CC(C)CCNC(=O)c1ccc2c(c1)ncn2C1CCCCC1 0.7%
Oc1ccccc1CNCCCNCc1ccccc1O -1.3%
COc1ccccc1N1C(=O)CC(Sc2nc(C)cc(C)n2)C1=O (configuration not stated) 0.9%
COC(=O)c1ccc(NC(=O)CCN2CCN(CCC(=O)Nc3ccc(C(=O)OC)cc3)CC2)cc1 2.6%
Cc1cc(C)c2c(N)c(S(=O)(=O)Cc3ccccc3)sc2n1 3.8%
O=C(O)CCN1C(=O)C2CCCCC2C1=O (configuration not stated) -0.4%
Cc1ccc(OCC2Cn3c(nc4c3c(=O)n(C)c(=O)n4C)O2)cc1 (configuration not stated) 1.1%
COc1ccc(OC)c(-n2nnnc2SCC(=O)O)c1 4.6%
CCC(=O)N(Cc1cc2ccccc2[nH]c1=O)C(C)C 7%
Cc1ccc2c(c1)NCC(C(=O)NCc1ccccc1)O2 (configuration not stated) 1.6%
CCc1cccc(NS(=O)(=O)c2ccc3c(c2)oc(=O)n3C)c1 1.5%
CC1(c2ccc(OC(F)F)cc2)NC(=O)N(CC(=O)Nc2ccc3c(c2)OCO3)C1=O (configuration not stated) -2.6%
Cc1cccc(C)c1NC(=O)NC1(C(=O)NCCCN2CCOCC2)CCCCC1 -2.5%
Cc1noc(C)c1COC(=O)CCCc1nc2ccccc2s1 0.6%
COc1ccc(C(=O)Nc2ccc3oc(-c4cccc(F)c4)nc3c2)cc1OC 2.4%
Cc1ccc(/C=N/NC(=O)CC2N=C(Cc3ccccc3)NNC2=O)cc1 (configuration not stated) -1.6%
CN1C(=S)SC(/[N+]([O-])=C\c2ccco2)C1(C)C (configuration not stated) -8.3%
CCOC(=O)c1sc(NC(=O)C2CCCO2)c(C(=O)OC)c1C (configuration not stated) 2.1%
Cc1ccc(-c2cc3nc(C)cc(NCc4ccco4)n3n2)cc1 -12.6%
CCOC(=O)N1CCC(N2C(=O)c3ccccc3C2Nc2ccc(Cl)cn2)CC1 (configuration not stated) 0%
CCC(=O)N1CCc2cc(Br)cc(S(=O)(=O)NCC3CCCO3)c21 (configuration not stated) 5.2%
COc1ccc(-c2nnc3sc(CCN4C(=O)c5ccccc5C4=O)nn23)cc1 -0.6%
O=C(N1CCN(c2ccccc2)CC1)C(F)(F)C(F)(F)F 8.8%
CCOC(=O)CCSCC(=O)Nc1cc(C)on1 4.3%
Cc1ccc(NCc2nnc(SCC(=O)OC3CCCCC3)o2)c(C)c1 -6.7%
CCN1CCN(C(=O)c2sc3nc(C)nc(N4CCC(C)CC4)c3c2C)CC1 -3.6%
CN(c1ccccc1)C(c1ccc(F)cc1)c1nnnn1C1CCCC1 (configuration not stated) -4.6%
CCOC(=O)c1ccc(COC(=O)CNC(=O)CNC(=O)c2ccc(OC)cc2)o1 -3.7%
CC(C)C(c1nnnn1Cc1ccc(F)cc1)N1CCSCC1 (configuration not stated) -2.2%
COc1ccc(CCN2CNc3c(c(=O)n(C)c(=O)n3C)C2)cc1 0.1%
O=C(CSc1nnc(-c2ccncc2)n1CC1CCCO1)NCc1ccccc1 (configuration not stated) -0.2%
O=C(Nc1ccc(N2CCOCC2)cc1)c1cccc(S(=O)(=O)N2CCC(Cc3ccccc3)CC2)c1 -1.4%
Cc1ccc(OCC(=O)Nc2cc(-c3nn4c(C)nnc4s3)ccc2C)cc1 4.5%
Clc1ccc(/C=N/c2c(-c3ccco3)nc3ccccn23)cc1 3.7%
CC(NC(=O)c1ccc(CS(=O)(=O)c2cccc(C(F)(F)F)c2)o1)c1ccc2c(c1)OCCO2 (configuration not stated) -1.8%
COc1ccc(C(=O)Oc2cccnc2)cc1 -4.3%
Cc1ccc(C)c2c1[nH]c1ccccc12 1.5%
CC(C)Cc1cc(C(=O)N2N=C(C(F)F)CC2(O)C(F)F)c2ccccc2n1 (configuration not stated) 1.5%
COc1cc2cc(C(c3nnnn3C3CCCC3)N3CCCCCC3)c(=O)[nH]c2cc1OC (configuration not stated) -5%
COCCN1C(=O)c2ccccc2C(C(=O)NCCN(C)C)C1c1ccc(F)cc1 (configuration not stated) -4.9%
CCCCn1c(=O)n(CC(=O)Nc2ccc(C)c(Cl)c2)c(=O)c2c1ncn2Cc1ccco1 -21.2%
CCOc1ccc(CC(C(=O)NN)C(=O)NN)cc1CN(C)C 2.3%
